Measured values as given in PubChem BioAssay (NCI).
“And” between values parts separate entries of the source, which are not always exact repeats. Equal values may be shown once. The panel holds about 83,000 compounds, 20% with a hit somewhere; the sample as a whole holds those more often.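 Step 1: grow cells in 96-well plates. Step 2: add test compound at a single concentration. Step 3: incubate 48 h. Step 4: record percent growth.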 The source made the active and inactive calls. The calls were made as follows: active = growth percent below 10; inactive = the rest.

Test system: MDA-MB-468 breast
Experiment: NCI-60 one-dose screen, 48 h (100 = growth as untreated, 0 = no growth, -100 = all killed)
Conditions: 10 µM unless noted

Cc1cc(N(CCCl)CCCl)ccc1C=Nc1ccc(-c2csc(Cc3ccccc3)n2)cc1
growth: 39.3% (inactive)

CC(=O)N1N=C(c2ccccc2)CC1c1sc(N(CCCl)CCCl)nc1Cl (centres undefined)
growth: 92.6% (inactive)

CCC(CC)CC1(C)CC2(C)CCOC2OO1 (centres undefined)
growth: 110% (inactive)

C[C@]12CCc3sc(-c4cccc(F)c4)nc3C1=CC[C@@H]1[C@@H]2CC[C@]2(C)C(=O)CC[C@@H]12
growth: 29.2% (inactive)

CC[C@H](C)[C@H](NC(=O)Nc1ccccc1)C(=O)N(C)[C@H](C[C@@H](OC(C)=O)c1nc(C(=O)N[C@@H](Cc2ccccc2)C[C@H](C)C(=O)OC)cs1)C(C)C
growth: -1.4% (active)

COC(=O)C1=CO[C@@H](C)[C@@H]2CN3CCc4c([nH]c5cc(OC)ccc45)[C@@H]3C[C@H]12
growth: 107% (inactive)

CC(CO)NC1CCCCC1 (centres undefined)
growth: 107% (inactive)

COc1cc(NC(C)CCCNC2CN3CCC2CC3)c2ncccc2c1 (centres undefined)
growth: -1.39% (active)

OCCN=Cc1c[nH]c2ccccc12
growth: 119% (inactive)

Cc1cc([N+](=O)[O-])c2ccccc2[n+]1[O-]
growth: -55.7% (active)

CC1(C)N=C(N)N=C(N)N1c1ccc(OCCCCNC(=O)c2ccc(S(=O)(=O)F)cc2)c(Cl)c1
growth: 64.7% (inactive)

O=C(CC1(O)C(=O)N(Cc2ccccc2)c2ccc(Cl)cc21)c1ccc(C(=O)NCC2CCC3(CC2)OOC2(CCCCC2)OO3)cc1 (centres undefined)
growth: 6.64% (active)

O=[N+]([O-])c1ccc(OP(=O)(CCl)N(CCCl)CCCl)cc1 (centres undefined)
growth: 101% (inactive)

NC(=O)c1c(Br)c(Br)c(Br)c(Br)c1C(=O)O (tested in a mixture with another compound)
growth: 93.7% (inactive) and 101% (inactive)

CCCCN1CCCC[C@@H]1C(=O)N[C@H](C(=O)N(C)[C@H](CCc1nc(C(=O)N[C@@H](Cc2ccccc2)C[C@H](C)C(=O)OC)cs1)C(C)C)[C@@H](C)CC
growth: -1.75% (active)

CC1=C(CCCNS(C)(=O)=O)C2=C(C)C3(CC3)[C@@](C)(O)C(=O)C2=C1
growth: -80.9% (active)

COc1ccc(/C=C\c2cc(OC)c(OC)c(OC)c2)cc1N/C=C\C(=O)c1c[nH]c2ccccc12
growth: 11.3% (inactive)

Cc1cc(Br)c([N+](=O)[O-])cc1[N+](=O)[O-]
growth: 58.4% (inactive)

C[C@@]12CC=C3c4nc(Nc5cccc(O)c5)sc4CC[C@]3(C)[C@H]1CC[C@]1(C)C(=O)CC[C@@H]21
growth: 32.2% (inactive)

COC(=O)[C@@H](C)C[C@H](Cc1ccc(F)cc1)NC(=O)c1csc([C@@H](C[C@H](C(C)C)N(C)C(=O)[C@@H](NC(=O)[C@H]2CCCCN2C)C(C)C)OC(C)=O)n1
growth: 21% (inactive)

O=C(CC1(O)C(=O)Nc2ccc(F)cc21)c1ccc(C(=O)NCC2CCC3(CC2)OOC2(CCCCC2)OO3)cc1 (centres undefined)
growth: 47.6% (inactive)

O=S(=O)(c1ccc(Cl)cc1)C(Cl)(Cl)Cl
growth: -20.4% (active)

CC(=O)O[C@H](C[C@H](C(C)C)N(C)C(=O)[C@@H](NC(=O)[C@H]1CCCCN1C)C(C)C)c1nc(C(=O)N[C@@H](Cc2ccccc2)C[C@H](C)C(=O)O)c(C)s1
growth: 11.4% (inactive)

CC1=C2[C@H]3OC(=O)[C@@H](C)[C@@H]3CC[C@@]2(C)C=CC1=O
growth: 93.4% (inactive)

COc1cc(/C=C\[N+](=O)[O-])ccc1O
growth: 4.87% (active) and 65.1% (inactive)

COc1ccc(C(=O)c2ccc([As]=O)cc2)cc1 (centres undefined)
growth: -74.8% (active)

COc1cc(/C=C/[N+](=O)[O-])cc(OC)c1
growth: -61.2% (active)

CC(=O)N(C)C1=Nc2ccc(Cl)cc2C(c2ccccc2)=[N+]([O-])C1
growth: 111% (inactive)

CC[C@H](C)[C@H](NC(=O)[C@H]1CCCCN1C)C(=O)N(C)[C@H](C[C@@H](O)c1nc(C(=O)N[C@@H](Cc2ccccc2)C[C@H](C)C(=O)O)cs1)C(C)C
growth: 70.1% (inactive)

CC(C)(O)/C=C/C(=O)[C@](C)(O)[C@H]1[C@H](O)C[C@@]2(C)[C@H]3CC=C4[C@@H](C[C@H](O)C(=O)C4(C)C)[C@]3(C)C(=O)C[C@]12C
growth: -23.4% (active)

C/C(=C\c1ccn(-c2ccc(N)c(F)c2)n1)[C@@H]1C[C@@H]2O[C@]2(C)CCC[C@H](C)[C@H](O)[C@@H](C)C(=O)C(C)(C)[C@@H](O)CC(=O)O1
growth: 10.5% (inactive)

O=C1CCCCC1CN1CCCCC1 (centres undefined)
growth: 112% (inactive)

CC(C)CCC(=O)O[C@H]1CC[C@H]2[C@@H]3CCC4=CC(=O)CC[C@]4(C)[C@H]3CC[C@]12C
growth: 102% (inactive)

COC(=O)C12C3C4C1C1C2C3C41NC(=O)c1csc([C@@H](C[C@H](C(C)C)N(C)C(=O)[C@@H](NC(=O)[C@H]2CCCCN2C)C2CC2)OC(C)=O)n1 (some centres undefined)
growth: 29.6% (inactive)

Cc1ccc(CNc2nc3ccc(OC/C(=C/F)CN)cc3o2)cn1
growth: 109% (inactive)

C=C1C(=O)OC2CC3(C)OC3C3OC3C3=CC(OC3=O)C12 (centres undefined)
growth: 32.8% (inactive) and 65.2% (inactive)

C[As](=O)(O)c1ccc(C(=O)O)cc1
growth: 99.8% (inactive)

COC1[C@@H]2C[C@H]3C(C)(C)O[C@@](C/C=C(/C)C(=O)O)(C2=O)[C@]32Oc3c(CC=C(C)C)c4c(c(O)c3C(=O)[C@H]12)C=CC(C)(C)O4 (some centres undefined)
growth: -65.2% (active)

Clc1ccc(N2COOC3(OOC2)C2CC4CC(C2)CC3C4)cc1
growth: 65.3% (inactive)
